In PubChem BioAssay (EPA / NIEHS):
Several values for one entry are separate records, joined by “and”; a condition that tells them apart may be missing. Identical values can stand only once. Records with an inconclusive call do not appear. Activity calls are given as the source filed them. Rule for the calls: active = hit-call score of the fitted dose curve at least 0.9, where 1 is the maximum; inconclusive = response in the unintended direction; inactive = score below 0.9.

What follows are molecules tested against Glucocorticoid receptor (Homo sapiens) (UniProt P04150) (assay: NVS_NR_hGR: NovaScreen (NVS) Nuclear Receptor Binding Assay for human Glucocorticoid Receptor (GR) (AID 2283363);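 for AC50: activity is loss of specific radioligand binding signal relative to DMSO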).
Method in brief: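 Cell-free radioligand displacement assay on extracted human GR, read 16 h after dosing by filter-based scintillation counting. Screened in duplicate at 25 uM, then concentration series for actives; loss of signal versus DMSO baseline.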

Chain of Glucocorticoid receptor (Homo sapiens) (P04150 whole entry, looked up): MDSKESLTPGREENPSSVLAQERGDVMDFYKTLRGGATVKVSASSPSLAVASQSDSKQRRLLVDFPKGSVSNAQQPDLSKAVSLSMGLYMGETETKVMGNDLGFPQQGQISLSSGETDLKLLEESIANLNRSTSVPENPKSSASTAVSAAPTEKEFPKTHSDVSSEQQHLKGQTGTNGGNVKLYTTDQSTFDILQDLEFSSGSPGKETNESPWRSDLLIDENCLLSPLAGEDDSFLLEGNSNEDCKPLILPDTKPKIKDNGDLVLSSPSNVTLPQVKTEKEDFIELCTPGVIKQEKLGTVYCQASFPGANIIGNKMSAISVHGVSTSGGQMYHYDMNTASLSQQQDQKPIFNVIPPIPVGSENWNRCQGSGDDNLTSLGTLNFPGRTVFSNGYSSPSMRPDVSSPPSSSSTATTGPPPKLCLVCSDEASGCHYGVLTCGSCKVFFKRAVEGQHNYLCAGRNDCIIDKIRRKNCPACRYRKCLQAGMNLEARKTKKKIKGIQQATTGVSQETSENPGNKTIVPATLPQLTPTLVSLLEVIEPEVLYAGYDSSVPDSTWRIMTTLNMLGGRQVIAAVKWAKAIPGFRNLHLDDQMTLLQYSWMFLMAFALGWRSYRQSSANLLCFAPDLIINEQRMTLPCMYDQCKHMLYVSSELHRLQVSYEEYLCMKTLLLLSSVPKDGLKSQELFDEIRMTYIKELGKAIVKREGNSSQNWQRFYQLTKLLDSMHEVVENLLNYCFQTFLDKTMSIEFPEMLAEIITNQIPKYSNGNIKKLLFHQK

outcome, inactive:
CCCCc1nc2cccnc2n1Cc1ccc(-c2ccccc2-c2nnn[nH]2)cc1, CCCCOC(=O)CCCCC(=O)OCCCC, CCCCC(CC)COP(=O)(OCC(CC)CCCC)OCC(CC)CCCC (stereo not given), Cc1cc(Cc2ccc(N)c(C)c2)ccc1N, S=c1[nH]c2ccccc2s1

AC50, active:
CCCCCCCCCCCCCCOS(=O)(=O)O 2.14 µM, O=Cc1ccccc1C=O 6.78 µM

The molecules below were run against Nuclear receptor subfamily 1 group I member 2 (Homo sapiens) (UniProt O75469) (assay: NVS_NR_hPXR: NovaScreen (NVS) Nuclear Receptor Binding Assay for human Pregnane X Receptor (PXR) (AID 2283365);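 note: a drop in FRET signal versus DMSO baseline means the compound binds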).
Method in brief: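 Human PXR binding measured by TR-FRET in a cell-free format, 2 h exposure. Single-concentration duplicates at 25 uM preceded concentration-response retests of actives; endpoint fitted positively relative to DMSO, loss of signal indicating binding.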

Chain of Nuclear receptor subfamily 1 group I member 2 (Homo sapiens) (O75469 whole entry, looked up): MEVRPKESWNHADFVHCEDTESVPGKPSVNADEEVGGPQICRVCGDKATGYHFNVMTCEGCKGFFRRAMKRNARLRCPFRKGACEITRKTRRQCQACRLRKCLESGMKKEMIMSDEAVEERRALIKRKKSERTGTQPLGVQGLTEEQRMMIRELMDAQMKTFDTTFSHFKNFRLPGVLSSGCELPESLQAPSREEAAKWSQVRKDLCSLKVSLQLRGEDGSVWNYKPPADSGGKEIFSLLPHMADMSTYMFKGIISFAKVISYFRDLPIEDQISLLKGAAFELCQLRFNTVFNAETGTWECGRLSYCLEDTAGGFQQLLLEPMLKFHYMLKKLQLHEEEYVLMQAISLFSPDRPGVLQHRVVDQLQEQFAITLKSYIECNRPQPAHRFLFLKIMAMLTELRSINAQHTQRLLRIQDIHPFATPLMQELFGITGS

outcome, inactive:
CC(=O)CC(c1ccccc1)c1c(O)c2ccccc2oc1=O (stereo not given), O=C1c2c(O)cccc2Cc2cccc(O)c21, CSc1ccc(Oc2ccc(S(N)(=O)=O)cc2CN(C)C)cc1C, COc1ccc(C(=O)Nc2nc3ccccc3c(NCc3ccccc3)c2C#N)cc1, CC(=O)O[C@]1(C(C)=O)CC[C@H]2[C@@H]3C=C(Cl)C4=CC(=O)[C@@H]5C[C@@H]5[C@]4(C)[C@H]3CC[C@@]21C, O=C1NC(=O)C(c2ccccc2)(c2ccccc2)N1, CC(=O)[C@@]1(O)CC[C@H]2[C@@H]3CCC4=CC(=O)CC[C@]4(C)[C@H]3CC[C@@]21C, CN(C)C(=O)NC1(c2ccccc2)CCN(CC[C@@]2(c3ccc(F)c(F)c3)CN(C(=O)c3ccccc3)CCO2)CC1, CC(C)(C)c1ccccc1

AC50, active:
CCN(CC)CCOc1ccc(C(=C(Cl)c2ccccc2)c2ccccc2)cc1 3.15 µM and 3.46 µM and 3.72 µM, COc1ccc(OC(F)(F)F)cc1CN[C@H]1CCCN[C@H]1c1ccccc1 7.41 µM, CCCCCCCCCCCCCCOS(=O)(=O)O 7.25 µM, CC(C)OC(=O)C(C)(C)Oc1ccc(C(=O)c2ccc(Cl)cc2)cc1 41.2 µM
